Records with an inconclusive call do not appear. Calls of active or inactive are those of the source. Rule for the calls: active = hit-call score of the fitted dose curve at least 0.9, where 1 is the maximum; inconclusive = response in the unintended direction; inactive = score below 0.9.

Chain of Estrogen receptor beta (Homo sapiens) (Q92731 whole entry, looked up): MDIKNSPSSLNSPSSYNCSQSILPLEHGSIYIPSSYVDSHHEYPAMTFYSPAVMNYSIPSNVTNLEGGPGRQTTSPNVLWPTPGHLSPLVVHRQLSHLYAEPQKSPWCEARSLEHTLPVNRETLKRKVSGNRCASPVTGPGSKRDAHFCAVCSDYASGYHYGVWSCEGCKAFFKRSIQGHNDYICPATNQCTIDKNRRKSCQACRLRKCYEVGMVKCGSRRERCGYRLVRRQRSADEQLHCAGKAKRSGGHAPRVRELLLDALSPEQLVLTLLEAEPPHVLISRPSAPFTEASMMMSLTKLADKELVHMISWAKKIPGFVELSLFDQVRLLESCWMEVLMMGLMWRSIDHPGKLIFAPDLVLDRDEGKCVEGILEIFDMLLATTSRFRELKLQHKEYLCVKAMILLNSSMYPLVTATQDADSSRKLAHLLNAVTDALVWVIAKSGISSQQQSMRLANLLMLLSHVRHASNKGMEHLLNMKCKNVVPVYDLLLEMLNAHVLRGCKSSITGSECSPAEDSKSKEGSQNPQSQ

The assay deals with Estrogen receptor beta (Homo sapiens) (UniProt Q92731). In words: ATG_hERb_XSP2: Attagene TRANS-FACTORIAL Multi-Species (XSP2) HepG2 Assay for human Estrogen Receptor (ERb) (AID 2283813).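 Note: actives raise reporter mRNA above DMSO so AC50 reflects agonist induction.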 On the procedure:
ATG_XSP2_multi-species_TRANS is a cell-based, multiplexed assay created by modifying the existing Attagene TRANS-FACTORIAL system to include a panel of nuclear receptors from some or all the following species: human (Homo sapiens), mouse (Mus musculus), frog (Xenopus laevis), zebrafish (Danio rerio), chicken (Gallus gallus), and turtle (Chrysemys picta). The ECOTOX-FACTORIAL format uses HepG2, a human liver cell line, with measurements taken at 24 hours after chemical dosing in a 24-well plate. Xsp2 included 3 nM 6-alpha-fluorotestosterone and 1.5 nM norgestrel to stimulate the androgen receptor.ATG_hERb_XSP2 is one of 29 assay components measured or calculated from the ATG_XSP2_multi-species_TRANS assay. It is designed to make measurements of mRNA induction, a form of inducible reporter, as detected with fluorescence intensity signals by Reverse transcription polymerase chain reaction (RT-PCR) and Capillary electrophoresis technology.The assay endpoint ATG_hERb_XSP2 was analyzed in the positive analysis fitting direction relative to DMSO as the negative control and baseline of activity. Using a type of inducible reporter, measures of mRNA for gain-of-signal activity can be used to understand the reporter gene at the transcription factor-level as they relate to the gene ER. Furthermore, this assay endpoint can be referred to as a primary readout, because this assay has produced multiple assay endpoints where this one serves a reporter gene function. To generalize the intended target to other relatable targets, this assay endpoint is annotated to the nuclear receptor intended target family, where the subfamily is steroidal.
Human liver HepG2 cells are transiently transfected with multiple reporter transcription units (MRTUs) in 6-well plates using FuGene 6 reagent (Roche; 3 ml FuGene/1 mg DNA). The MRTU constructs are regulated by a cis-regulating element (promoter). […] A major difference between the CIS and TRANS system is that in CIS activities of endogenous TFs are measured, whereas the TRANS assay evaluates changes in activities of exogenous, chimeric NR-Gal4 proteins. […] At the end of 24 hour incubation, total RNA was isolated using TriZol reagent (Invitrogen). The isolated RNA is then reverse-transcribed using oligo(dT) primer and Mo-MLV reverse transcriptase (Invitrogen) with DNAse I (Ambion) treatment for 30 min. The one-tenth of the produced cDNA was amplified by PCR using Taq DNA polymerase (Invitrogen) and two reporter sequence-specific primers. The PCR products were fluorescently labeled by primer extension with 6-arboxyfluorescein (6-FAM) 5'-labeled reporter sequence-specific primer (2 min at 95 C, 20 s at 68 C and 10 min at 72 C) and these products were digested with 5U of HpaI (New England Biolabs) for 2h at 37 C. The fragments were purified using Qiaquick PCR columns (Qiagen), analyzed on an ABI 3130xL genetic analyzer (Applied Biosystems) with peak positions identified by using a set of X-rhodamine (ROX)-labeled MapMarker1000 molecular weight standards (BioVentures). The raw capillary electrophoresis data was processed using Attagraph software (Attagene).
`CCCCNC(=O)OCC#CI`: the outcome was inactive. Take `COc1ccc(C(c2ccc(OC)cc2)C(Cl)(Cl)Cl)cc1`: the outcome was inactive. One may read the AC50 as the concentration giving half of the maximal activity seen. On to `CC(C)Oc1cc(-n2nc(C(C)(C)C)oc2=O)c(Cl)cc1Cl`, for which the concentration at half-maximal activity (AC50) is 29.3 µM (active). On to `C=CC1(C)OC(=O)N(c2cc(Cl)cc(Cl)c2)C1=O` (stereo unspecified), for which the outcome was inactive. `CCOP(=S)(OCC)SCn1c(=O)oc2cc(Cl)ccc21`: the compound was called inactive. As to `CCCCOC(=O)c1ccccc1C(=O)OCCCC`, the outcome was inactive. With `COP(=S)(OC)Oc1nc(Cl)c(Cl)cc1Cl`, the call was inactive.

Take `OC(c1ccc(Cl)cc1)(c1cncnc1)c1ccccc1Cl` (stereo unspecified): the concentration at half-maximal activity (AC50) is 25.4 µM (active).

For `CCCN(CCC)c1c([N+](=O)[O-])cc(S(N)(=O)=O)cc1[N+](=O)[O-]`, the outcome was inactive. Still for that read-out and setting: the result for `COC(=O)N(OC)c1ccccc1COc1ccn(-c2ccc(Cl)cc2)n1` reads “inactive”; that for `CC(C)(C)c1ccc(CSc2cnn(C(C)(C)C)c(=O)c2Cl)cc1`, “inactive”.

The values above are taken from PubChem BioAssay (EPA / NIEHS).
